One sequence from paper PMC7862700, “An all-to-all approach to the identification of sequence-specific readers for epigenetic DNA modifications on cytosine” can be followed below.

Experiment in all cases: DAPPL (digital affinity profiling via proximity ligation, sequencing); 10 mM Tris-HCl pH 7.5, 50 mM NaCl, 1 mM DTT, 4% glycerol, room temperature, 30 min; GST-TFs on glutathione beads, 16-mer random dsDNA library, 0.1% formaldehyde crosslink after washing; high values mean tight binding
One test has as its target T1, FEV (Homo sapiens, UniProt Q99581 1-238).
T1 sequence: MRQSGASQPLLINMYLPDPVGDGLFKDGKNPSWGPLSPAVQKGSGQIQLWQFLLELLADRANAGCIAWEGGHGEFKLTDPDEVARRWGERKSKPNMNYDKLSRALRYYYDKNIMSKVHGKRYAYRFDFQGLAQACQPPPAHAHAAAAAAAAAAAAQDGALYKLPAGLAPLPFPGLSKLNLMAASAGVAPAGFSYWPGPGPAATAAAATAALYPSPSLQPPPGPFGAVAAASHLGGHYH
Particulars: protein: recombinant; tags: N-terminal GST; dsDNA, one strand shown. In short, it runs like this: (§1)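 Human transcription factors fused to GST were expressed in yeast, captured on glutathione beads, given DNA barcodes and pooled with a GST-only negative control. Pools were incubated with 200 nmole of a 16-mer random double-stranded DNA library in Tris/NaCl/DTT/glycerol buffer at room temperature for 30 min. They were then washed, crosslinked with 0.1% formaldehyde, proximity-ligated (BsaI/T4 ligase, 1 h, 37 °C), PCR-amplified and sequenced on an Illumina NextSeq500. Binding signal is each 6-mer's read frequency for a factor divided by its frequency for the GST control.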

The next test has as its target ETV5 (Homo sapiens, UniProt P41161 1-510). Conditions: protein: recombinant; tags: N-terminal GST; dsDNA, one strand shown. In short, it runs like this: as §1
The next test addresses HSF1 (Homo sapiens, UniProt Q00613 1-529). Particulars: protein: recombinant; tags: N-terminal GST; chain copies: 3; dsDNA, one strand shown. In short, it runs like this:
as §1

The next test deals with T2, SPIC (Homo sapiens, UniProt Q8N5J4 1-248).
T2 sequence: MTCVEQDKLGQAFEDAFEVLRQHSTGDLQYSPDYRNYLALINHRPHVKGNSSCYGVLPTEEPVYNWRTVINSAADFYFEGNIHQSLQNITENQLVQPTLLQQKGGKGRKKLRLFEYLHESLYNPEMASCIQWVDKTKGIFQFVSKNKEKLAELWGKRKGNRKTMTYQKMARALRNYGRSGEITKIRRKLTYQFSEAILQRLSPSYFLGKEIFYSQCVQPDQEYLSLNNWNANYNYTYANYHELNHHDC
Conditions: protein: recombinant; tags: N-terminal GST; dsDNA, one strand shown. The procedure, abridged: as §1

The target in a further test is ELF4 (Homo sapiens, UniProt Q99607 1-663). Particulars: protein: recombinant; tags: N-terminal GST; dsDNA, one strand shown. In short, it runs like this:
as §1

The target of the next test is T3, ELK4 (Homo sapiens, UniProt P28324-2 1-405).
T3 sequence: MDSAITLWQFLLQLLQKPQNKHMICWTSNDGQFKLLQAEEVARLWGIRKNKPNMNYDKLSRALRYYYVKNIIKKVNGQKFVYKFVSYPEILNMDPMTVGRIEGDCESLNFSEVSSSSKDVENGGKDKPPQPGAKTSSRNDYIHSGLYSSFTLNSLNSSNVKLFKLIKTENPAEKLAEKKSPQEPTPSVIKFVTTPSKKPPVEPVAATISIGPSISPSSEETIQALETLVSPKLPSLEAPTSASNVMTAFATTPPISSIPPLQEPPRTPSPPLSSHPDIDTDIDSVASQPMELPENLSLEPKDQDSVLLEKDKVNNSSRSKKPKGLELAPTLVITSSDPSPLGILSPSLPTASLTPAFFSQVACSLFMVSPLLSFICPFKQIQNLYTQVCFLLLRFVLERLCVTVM
Conditions: protein: recombinant; tags: N-terminal GST; dsDNA, one strand shown. The procedure, abridged: as §1

The target in a further test is T4, ETV2 (Homo sapiens, UniProt O00321 1-342).
T4 sequence: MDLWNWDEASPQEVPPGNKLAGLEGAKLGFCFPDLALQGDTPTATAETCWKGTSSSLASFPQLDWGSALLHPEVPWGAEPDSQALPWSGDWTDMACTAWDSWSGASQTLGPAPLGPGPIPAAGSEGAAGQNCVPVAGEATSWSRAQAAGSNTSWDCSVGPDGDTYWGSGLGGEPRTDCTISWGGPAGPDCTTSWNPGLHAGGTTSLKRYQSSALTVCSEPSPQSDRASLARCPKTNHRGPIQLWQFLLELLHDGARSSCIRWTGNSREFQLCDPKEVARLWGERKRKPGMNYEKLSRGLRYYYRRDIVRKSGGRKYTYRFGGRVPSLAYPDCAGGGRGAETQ
Conditions: protein: recombinant; tags: N-terminal GST; dsDNA, one strand shown. In short, it runs like this:
as §1

The next test has as its target T5, ELF3 (Homo sapiens, UniProt P78545 1-371).
T5 sequence: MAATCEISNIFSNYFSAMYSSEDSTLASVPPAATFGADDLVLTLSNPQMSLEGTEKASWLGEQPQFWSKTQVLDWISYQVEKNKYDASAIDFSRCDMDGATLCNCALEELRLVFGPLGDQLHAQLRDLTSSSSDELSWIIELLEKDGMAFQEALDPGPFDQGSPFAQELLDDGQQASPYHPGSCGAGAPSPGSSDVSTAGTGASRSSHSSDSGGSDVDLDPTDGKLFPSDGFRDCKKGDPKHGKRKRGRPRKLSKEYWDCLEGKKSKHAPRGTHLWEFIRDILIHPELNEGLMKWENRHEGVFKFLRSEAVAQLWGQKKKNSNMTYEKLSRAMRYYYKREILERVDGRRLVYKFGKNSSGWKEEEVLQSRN
Conditions: protein: recombinant; tags: N-terminal GST; dsDNA, one strand shown. In short, it runs like this: as §1

The target of another test is CRX (Homo sapiens, UniProt O43186 1-299). Conditions: protein: recombinant; tags: N-terminal GST; dsDNA, one strand shown. The procedure, abridged: as §1
Chain of CRX (O43186 whole entry): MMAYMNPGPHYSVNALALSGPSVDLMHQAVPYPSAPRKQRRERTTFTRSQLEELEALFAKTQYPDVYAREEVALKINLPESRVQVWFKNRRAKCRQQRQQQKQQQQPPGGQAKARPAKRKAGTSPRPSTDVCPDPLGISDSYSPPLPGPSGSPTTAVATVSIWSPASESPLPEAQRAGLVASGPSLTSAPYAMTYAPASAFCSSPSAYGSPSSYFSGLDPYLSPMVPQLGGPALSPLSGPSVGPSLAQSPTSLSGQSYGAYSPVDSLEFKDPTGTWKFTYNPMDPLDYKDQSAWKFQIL
The target in a further test is ETV1 (Homo sapiens, UniProt P50549 1-477). Conditions: protein: recombinant; tags: N-terminal GST; dsDNA, one strand shown. The procedure, abridged: as §1
Chain of ETV1 (P50549 whole entry): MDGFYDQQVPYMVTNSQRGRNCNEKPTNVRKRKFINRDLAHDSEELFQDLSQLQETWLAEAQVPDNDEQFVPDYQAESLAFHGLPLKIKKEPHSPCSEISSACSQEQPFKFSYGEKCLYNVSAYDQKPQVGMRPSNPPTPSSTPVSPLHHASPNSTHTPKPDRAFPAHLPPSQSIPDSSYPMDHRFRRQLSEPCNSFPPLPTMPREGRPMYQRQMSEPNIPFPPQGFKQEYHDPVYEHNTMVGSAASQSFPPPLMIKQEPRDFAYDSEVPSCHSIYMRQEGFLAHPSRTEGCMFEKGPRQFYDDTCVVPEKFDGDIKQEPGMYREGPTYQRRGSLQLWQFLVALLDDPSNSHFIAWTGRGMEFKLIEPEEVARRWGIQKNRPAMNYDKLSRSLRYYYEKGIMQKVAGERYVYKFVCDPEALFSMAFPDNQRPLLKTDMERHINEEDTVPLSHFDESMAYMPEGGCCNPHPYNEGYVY
The target in another test is T6, ERF (Homo sapiens, UniProt P50548 1-548).
T6 sequence: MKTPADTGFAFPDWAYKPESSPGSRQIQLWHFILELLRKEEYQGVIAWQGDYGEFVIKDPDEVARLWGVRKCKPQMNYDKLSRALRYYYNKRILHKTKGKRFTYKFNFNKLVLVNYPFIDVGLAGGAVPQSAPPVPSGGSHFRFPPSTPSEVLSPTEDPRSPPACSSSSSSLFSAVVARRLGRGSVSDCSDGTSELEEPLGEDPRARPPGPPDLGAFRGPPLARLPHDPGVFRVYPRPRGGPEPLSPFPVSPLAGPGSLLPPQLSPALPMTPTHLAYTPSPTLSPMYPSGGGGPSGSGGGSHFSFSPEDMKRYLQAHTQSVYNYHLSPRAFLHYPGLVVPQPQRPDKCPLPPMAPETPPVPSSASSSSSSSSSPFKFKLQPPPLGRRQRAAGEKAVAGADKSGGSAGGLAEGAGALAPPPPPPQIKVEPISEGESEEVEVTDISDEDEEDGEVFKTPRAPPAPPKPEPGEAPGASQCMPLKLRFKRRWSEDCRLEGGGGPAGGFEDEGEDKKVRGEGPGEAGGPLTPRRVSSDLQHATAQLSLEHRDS
Conditions: protein: recombinant; tags: N-terminal GST; dsDNA, one strand shown. The procedure, abridged:
as §1

The target of the next test is T7, ETV3L (Homo sapiens, UniProt Q6ZN32 1-361).
T7 sequence: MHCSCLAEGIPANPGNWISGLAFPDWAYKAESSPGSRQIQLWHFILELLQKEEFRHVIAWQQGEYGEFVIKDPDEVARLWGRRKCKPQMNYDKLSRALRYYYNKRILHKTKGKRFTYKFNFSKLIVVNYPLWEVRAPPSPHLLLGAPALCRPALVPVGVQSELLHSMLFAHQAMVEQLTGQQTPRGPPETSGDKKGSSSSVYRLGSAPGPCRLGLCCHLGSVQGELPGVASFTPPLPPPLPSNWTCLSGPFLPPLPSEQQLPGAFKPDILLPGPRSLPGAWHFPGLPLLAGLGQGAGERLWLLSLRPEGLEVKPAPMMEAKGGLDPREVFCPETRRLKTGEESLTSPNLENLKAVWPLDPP
Particulars: protein: recombinant; tags: N-terminal GST; dsDNA, one strand shown. In short, it runs like this: as §1

A further test deals with T8, ETS2 (Homo sapiens, UniProt P15036 1-469).
T8 sequence: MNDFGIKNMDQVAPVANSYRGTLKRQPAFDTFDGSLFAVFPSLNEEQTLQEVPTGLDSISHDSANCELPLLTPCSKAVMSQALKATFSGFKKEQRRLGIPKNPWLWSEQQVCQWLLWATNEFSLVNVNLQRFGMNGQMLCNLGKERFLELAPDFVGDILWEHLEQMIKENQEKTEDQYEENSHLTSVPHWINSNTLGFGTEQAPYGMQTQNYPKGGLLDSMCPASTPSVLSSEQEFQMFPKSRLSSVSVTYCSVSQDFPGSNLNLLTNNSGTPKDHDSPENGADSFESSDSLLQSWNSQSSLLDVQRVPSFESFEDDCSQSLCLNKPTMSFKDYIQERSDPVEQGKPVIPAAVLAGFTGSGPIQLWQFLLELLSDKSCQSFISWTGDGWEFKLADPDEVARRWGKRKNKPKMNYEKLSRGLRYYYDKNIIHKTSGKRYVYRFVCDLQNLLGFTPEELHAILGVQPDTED
Conditions: protein: recombinant; tags: N-terminal GST; dsDNA, one strand shown. In short, it runs like this:
as §1

The next test addresses T9, SPDEF (Homo sapiens, UniProt O95238 1-335).
T9 sequence: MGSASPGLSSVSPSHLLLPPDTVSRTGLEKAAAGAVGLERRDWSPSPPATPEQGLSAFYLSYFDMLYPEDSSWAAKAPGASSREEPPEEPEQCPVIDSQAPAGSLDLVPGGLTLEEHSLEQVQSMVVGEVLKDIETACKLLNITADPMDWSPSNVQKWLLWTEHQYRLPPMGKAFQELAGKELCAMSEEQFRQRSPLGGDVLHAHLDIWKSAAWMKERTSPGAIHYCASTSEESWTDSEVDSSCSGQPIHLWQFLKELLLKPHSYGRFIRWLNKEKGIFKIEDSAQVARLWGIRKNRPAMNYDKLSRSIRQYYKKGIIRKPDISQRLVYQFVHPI
Conditions: protein: recombinant; tags: N-terminal GST; dsDNA, one strand shown. The procedure, abridged:
as §1

Another test addresses T10, ETV7 (Homo sapiens, UniProt Q9Y603 1-341).
T10 sequence: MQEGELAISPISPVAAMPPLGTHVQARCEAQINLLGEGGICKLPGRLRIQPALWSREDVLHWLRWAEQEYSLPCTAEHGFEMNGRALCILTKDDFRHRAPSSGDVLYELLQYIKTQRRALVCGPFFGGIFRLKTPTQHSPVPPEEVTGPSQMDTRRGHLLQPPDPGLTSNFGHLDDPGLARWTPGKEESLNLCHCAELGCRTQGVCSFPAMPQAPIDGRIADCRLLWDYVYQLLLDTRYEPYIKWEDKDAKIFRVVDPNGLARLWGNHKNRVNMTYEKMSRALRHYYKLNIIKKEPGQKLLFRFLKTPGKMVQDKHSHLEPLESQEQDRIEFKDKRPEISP
Conditions: protein: recombinant; tags: N-terminal GST; dsDNA, one strand shown. In short, it runs like this: as §1

In a further test the target is T11, ELF5 (Homo sapiens, UniProt Q9UKW6-2 1-255).
T11 sequence: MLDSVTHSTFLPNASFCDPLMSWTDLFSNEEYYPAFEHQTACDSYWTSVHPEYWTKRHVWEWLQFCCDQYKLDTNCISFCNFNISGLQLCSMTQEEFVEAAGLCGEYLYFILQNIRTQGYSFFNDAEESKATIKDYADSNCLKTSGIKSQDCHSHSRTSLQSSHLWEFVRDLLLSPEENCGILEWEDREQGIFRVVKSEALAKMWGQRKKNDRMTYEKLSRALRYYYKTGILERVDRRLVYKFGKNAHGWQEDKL
Particulars: protein: recombinant; tags: N-terminal GST; dsDNA, one strand shown. The procedure, abridged: as §1

In the next test the target is T12, ETV3 (Homo sapiens, UniProt P41162-2 1-143).
T12 sequence: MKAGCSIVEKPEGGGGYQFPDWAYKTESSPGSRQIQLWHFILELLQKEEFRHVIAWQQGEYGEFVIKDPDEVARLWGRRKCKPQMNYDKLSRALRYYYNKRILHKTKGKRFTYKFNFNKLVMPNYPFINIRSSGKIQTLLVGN
Conditions: protein: recombinant; tags: N-terminal GST; dsDNA, one strand shown. The procedure, abridged: as §1

Another test addresses ETV6 (Homo sapiens, UniProt P41212 1-452). Conditions: protein: recombinant; tags: N-terminal GST; dsDNA, one strand shown. The procedure, abridged: as §1

Chain of ETV6 (P41212 whole entry): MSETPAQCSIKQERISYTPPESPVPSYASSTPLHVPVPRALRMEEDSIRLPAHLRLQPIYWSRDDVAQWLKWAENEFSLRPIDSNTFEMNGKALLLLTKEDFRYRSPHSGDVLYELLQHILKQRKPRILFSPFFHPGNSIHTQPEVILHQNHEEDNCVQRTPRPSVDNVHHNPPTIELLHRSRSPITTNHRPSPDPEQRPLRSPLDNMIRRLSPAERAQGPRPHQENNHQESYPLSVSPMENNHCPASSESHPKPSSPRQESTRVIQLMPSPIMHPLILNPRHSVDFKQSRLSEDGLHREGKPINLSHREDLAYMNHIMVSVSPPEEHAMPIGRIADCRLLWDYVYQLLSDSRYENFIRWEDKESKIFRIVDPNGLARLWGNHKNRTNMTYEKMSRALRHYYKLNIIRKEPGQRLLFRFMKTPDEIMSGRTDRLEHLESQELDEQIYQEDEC
Chain of ELF4 (Q99607 whole entry): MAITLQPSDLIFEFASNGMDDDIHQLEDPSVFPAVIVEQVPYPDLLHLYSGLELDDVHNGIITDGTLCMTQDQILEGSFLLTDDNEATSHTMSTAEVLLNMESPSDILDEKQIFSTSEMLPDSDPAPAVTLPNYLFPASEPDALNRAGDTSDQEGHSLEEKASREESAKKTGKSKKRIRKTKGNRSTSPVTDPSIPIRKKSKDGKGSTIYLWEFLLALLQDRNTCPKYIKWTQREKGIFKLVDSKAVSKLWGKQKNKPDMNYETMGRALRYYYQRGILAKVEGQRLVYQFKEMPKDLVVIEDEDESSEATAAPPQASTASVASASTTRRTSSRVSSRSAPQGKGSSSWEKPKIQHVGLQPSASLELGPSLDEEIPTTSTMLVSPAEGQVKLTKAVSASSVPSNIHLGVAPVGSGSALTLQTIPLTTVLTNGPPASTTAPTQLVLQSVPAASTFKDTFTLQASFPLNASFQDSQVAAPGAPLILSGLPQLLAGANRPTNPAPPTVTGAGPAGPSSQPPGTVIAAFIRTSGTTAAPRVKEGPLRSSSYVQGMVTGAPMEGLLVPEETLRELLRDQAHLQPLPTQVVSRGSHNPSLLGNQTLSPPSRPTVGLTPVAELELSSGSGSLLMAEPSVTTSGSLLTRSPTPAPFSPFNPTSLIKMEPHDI
Chain of ETV5 (P41161 whole entry): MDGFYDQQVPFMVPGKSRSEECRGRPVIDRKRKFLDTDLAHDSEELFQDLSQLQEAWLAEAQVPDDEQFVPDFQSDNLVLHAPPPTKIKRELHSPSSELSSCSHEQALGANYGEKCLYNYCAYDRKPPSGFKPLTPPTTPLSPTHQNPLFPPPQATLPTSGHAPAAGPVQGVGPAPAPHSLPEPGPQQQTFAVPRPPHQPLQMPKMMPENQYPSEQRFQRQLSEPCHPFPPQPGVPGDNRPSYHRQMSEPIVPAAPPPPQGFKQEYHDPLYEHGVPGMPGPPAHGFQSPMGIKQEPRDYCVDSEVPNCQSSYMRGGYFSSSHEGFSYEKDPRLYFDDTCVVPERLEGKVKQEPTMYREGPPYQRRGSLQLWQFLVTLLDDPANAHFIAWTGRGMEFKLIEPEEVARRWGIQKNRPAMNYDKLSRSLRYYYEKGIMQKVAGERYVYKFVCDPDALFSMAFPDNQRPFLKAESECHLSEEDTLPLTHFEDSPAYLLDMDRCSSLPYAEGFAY
Chain of HSF1 (Q00613 whole entry): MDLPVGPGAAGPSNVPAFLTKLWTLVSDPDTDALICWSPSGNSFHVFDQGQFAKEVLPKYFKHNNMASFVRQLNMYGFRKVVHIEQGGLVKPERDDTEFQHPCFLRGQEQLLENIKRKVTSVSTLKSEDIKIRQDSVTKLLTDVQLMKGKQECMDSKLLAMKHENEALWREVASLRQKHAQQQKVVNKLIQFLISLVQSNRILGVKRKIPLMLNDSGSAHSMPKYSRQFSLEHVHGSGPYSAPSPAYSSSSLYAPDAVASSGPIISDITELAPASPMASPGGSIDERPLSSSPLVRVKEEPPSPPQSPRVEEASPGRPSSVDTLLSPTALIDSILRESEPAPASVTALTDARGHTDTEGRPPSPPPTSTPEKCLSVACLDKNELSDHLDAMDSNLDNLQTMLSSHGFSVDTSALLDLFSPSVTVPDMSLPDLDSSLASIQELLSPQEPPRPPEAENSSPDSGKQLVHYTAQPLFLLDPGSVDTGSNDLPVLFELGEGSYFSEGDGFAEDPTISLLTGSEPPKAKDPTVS

For the sequence TTCTGG, the binding signal with FEV is 1.19 fold enrichment (6-mer frequency, TF over GST control); in the test with ETV5, 1.16 fold enrichment (6-mer frequency, TF over GST control); with HSF1, 4.45 fold enrichment (6-mer frequency, TF over GST control); with SPIC it was 1.36 fold enrichment (6-mer frequency, TF over GST control); with ELF4, 1.29 fold enrichment (6-mer frequency, TF over GST control); with ELK4, 1.35 fold enrichment (6-mer frequency, TF over GST control). Also, the binding signal with ETV2 is 1.42 fold enrichment (6-mer frequency, TF over GST control); in the test with ELF3, 1.21 fold enrichment (6-mer frequency, TF over GST control); in the test with CRX it was 1.76 fold enrichment (6-mer frequency, TF over GST control); with ETV1 it was 1.21 fold enrichment (6-mer frequency, TF over GST control); in the test with ERF it was 1.35 fold enrichment (6-mer frequency, TF over GST control); in the test with ETV3L, 1.23 fold enrichment (6-mer frequency, TF over GST control). For the same sequence, the binding signal with ETS2 was 1.19 fold enrichment (6-mer frequency, TF over GST control); with SPDEF, 1.23 fold enrichment (6-mer frequency, TF over GST control); with ETV7, 1.21 fold enrichment (6-mer frequency, TF over GST control); with ELF5 it was 1.22 fold enrichment (6-mer frequency, TF over GST control); with ETV3 it was 1.2 fold enrichment (6-mer frequency, TF over GST control); with ETV6, 1.32 fold enrichment (6-mer frequency, TF over GST control).
